In PubChem BioAssay AID686979 (National Center for Advancing Translational Sciences (NCATS), 2013):
Among all 420,000 compounds or so, about 50,000 (12%) were called active. Inconclusive results (about 26%) are left out. The list comes from a sample in which actives are over-represented; it also holds similar structures and randomly drawn compounds. A number with no mark means an inactive call. Calls follow the shape of the dose curve; as a rule, active = well fitted inhibition curve with a large enough effect; inconclusive = small, poorly fitted or top-dose-only effect; inactive = flat fitted curve, though single readings scatter.

test: qHTS for Inhibitors of human tyrosyl-DNA phosphodiesterase 1 (TDP1): qHTS in cells in presence of CPT; settings: chicken DT40 Tdp1-/-;hTDP1 cells + 20 nM CPT, ATP luminescence, 48 h; series mostly up to 46.2 µM; activity change, negative = growth inhibition: at the top concentration; also: nearly all actives have a fitted effect of over 55% in size
Summary of the method: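 Chicken DT40 Tdp1-/- cells complemented with human TDP1, 400 cells/well, exposed to compounds plus 20 nM camptothecin for at least 48 h at 37 C; viability read as ATP content by CellTiter-Glo luminescence.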
% is scaled to controls: 0 for no effect and ±100 for the full control effect; potency is read from the fitted curve at half-maximal effect.

Compound	activity change, negative = growth inhibition	Potency
CN1OC[C@@H]2CN(C(=O)C(C)(C)C)[C@H](c3ccc(-n4ccnc4)cc3)C[C@@H]21	-11.7%	
COc1ccc(NC2CCCN(C(=O)c3ccccc3-c3ncc[nH]3)C2)cc1 (configuration not stated)	-17%	
O=C(Nc1c[nH]c(=O)[nH]c1=O)OCc1ccccc1	-14.3%	
CCN(CC)CCCNC(=O)CCn1nc(-c2ccc(Cl)cc2)ccc1=O	22.6%	
COc1cc(CNCCSc2nnnn2C)ccc1OCc1ccc(Cl)cc1Cl		16.4 µM (active)
O=C(Nc1ccccn1)C1CCN(S(=O)(=O)c2ccc3c(c2)OCCO3)CC1	-7.52%	
COc1ccc(OC)c(-c2csc(-c3c(N)c(C(=O)c4ccccc4)n4ccccc34)n2)c1	-9.02%	
Cc1ccnc(NS(=O)(=O)c2ccc(NC(=O)c3ccc(S(=O)(=O)N4CCOCC4)cc3)cc2)n1	-0.712%	
Cc1[nH]n(-c2ccccc2)c(=O)c1CCOC(=O)c1ccc(C(F)(F)F)cc1	4.03%	
COc1ccc(C(=O)OCC(=O)Nc2cc(C)on2)cc1F	-15.2%	
O=C(COC(=O)c1cccs1)NCc1cccs1	2.73%	
Cn1c(-c2ccc(C(F)(F)F)cc2)cc2onc(-c3ccccc3)c2c1=O	-14.9%	
COc1ccc(/C=C2\SC(=S)N(CCC(=O)Nc3ccccn3)C2=O)cc1OC	10.6%	
O=C(CNC(=O)c1ccc(F)cc1)c1ccccc1	1.2%	
CSCCC(NC(=O)COc1ccccc1)C(=O)OCc1ccc(Cl)cc1 (configuration not stated)	-6.97%	
CN(C)CCCNC(=O)c1ccc2[nH]c3ccccc3c2c1	1.83%	
CCOc1ccc(Cn2nnc(C(=O)NCc3ccccc3)c2N)cc1	25%	
CC(C)N(C(=O)Cn1cc(SCC(=O)N2CCCC2)c2ccccc21)C(C)C	10.2%	
CCOc1[nH]n(-c2ccc(Cl)cc2)c(=O)c1C=Nc1ccc(O)cc1		5.8 µM (active)
Cc1ccn2c(=O)nc(SCC(=O)NCc3ccc(F)cc3)nc2c1	-2.41%	
CCOC(=O)c1ccccc1OC(=O)Oc1ccccc1C(=O)OCC	7.31%	

Compound	activity change, negative = growth inhibition	Potency
COCCNc1nc(N)c([N+](=O)[O-])c(N2CCCCCC2)n1	11.3%	
COC(=O)c1ccc(CNC(=O)c2ccc(S(=O)(=O)N3CCCCCC3)cc2)cc1	-1.03%	
COC(=O)c1c(NC(=O)C(=O)N2CCCCC2)sc2c1CC(C)(C)OC2	-21.8%	
CCOC(=O)c1oc2ccc(S(=O)(=O)n3nc(-c4ccccc4OC)cc3N)cc2c1C		18.4 µM (active)
CC1=C(C(=O)N(C)C)CC(CC(=O)NCCc2ccccn2)C(=O)N1CCC1=CCCCC1 (configuration not stated)	5.55%	
Cn1nc(-c2ccccc2)c2cc([N+](=O)[O-])ccc21	-2.27%	
CC1C(=O)N(Cc2cn(CC3CCCCC3)nn2)CCS(=O)(=O)N1Cc1ccc(-c2cccc(N(C)C)c2)cc1 (configuration not stated)		4.61 µM (active)
Oc1ccc(Br)cc1/C=N/Nc1ccccn1		1.64 µM (active)
CC(C)(C)c1ccc(C(=O)NCC(c2ccc(Cl)cc2)N2CCOCC2)cc1 (configuration not stated)		23.1 µM (active)
Cc1ccc(N2CC(C(=O)Nc3ccc(S(=O)(=O)N4CCCC4)cc3)CC2=O)cc1C (configuration not stated)	-24.4%	
O=C(/C=C/[C@H]1O[C@@H](n2ccc(=O)[nH]c2=O)[C@H](O)[C@@H]1O)NCc1ccccn1	2.63%	
CCCCN1C(N)=NC[C@@H]1CC1CCCCC1		23.1 µM (active)
COc1ccccc1C(=O)NC(=O)COC(=O)C1CC1	-14.2%	
CCOC(=O)N1CCN(C(=S)Nc2ccc(C)cc2C)CC1	-11.4%	
O=C(c1cn(-c2ccccc2)nc1-c1cccnc1)N1CCN(S(=O)(=O)c2ccccc2F)CC1	-31.7%	
COc1cc2c(cc1OC)C(c1ccc(C)o1)CC(=O)N2 (configuration not stated)	10.7%	
O=c1cc(CO)oc(C(Nc2cccc(C(F)(F)F)c2)c2ccccn2)c1O (configuration not stated)	1.12%	
Cc1ccccc1NC(=O)c1cc(S(=O)(=O)Nc2cccc(C(=O)O)c2)ccc1Cl	-2.45%	
O=C(Cn1cc(C(F)(F)F)ccc1=O)Nc1ccc2c(c1)OCCO2	2.89%	
COc1ccc(NC(=O)c2ccccc2[N+](=O)[O-])cc1OC	7.09%	
Cc1ccc(S(=O)(=O)NC[C@H]2O[C@@H](n3cnc4c(N)ncnc43)[C@H](O)[C@@H]2O)s1	0.238%	

Compound	activity change, negative = growth inhibition	Potency
O=C(CCNS(=O)(=O)c1ccccc1C(F)(F)F)NCc1ccc2c(c1)OCO2	-3.92%	
Cc1cc(N=Nc2ccc3ccccc3c2)ccc1O	-1.82%	
Cc1cc(C(=O)CCl)c(C)n1CC1COc2ccccc2O1 (configuration not stated)		2.06 µM (active)
CN(C(=O)c1cccc(OC2CCN(S(=O)(=O)N(C)C)CC2)c1)C1CCOC1 (configuration not stated)	0.425%	
Cc1cccc(-n2ccnc2SCC(=O)Nc2cccc3ccccc23)c1C		23.1 µM (active)
CCCOc1ccc(C2NC(=O)NC(c3ccccc3)=C2C(C)=O)cc1OCC (configuration not stated)		23.1 µM (active)
O=C(NNS(=O)(=O)c1ccc(Cl)cc1)C1CCN(Cc2ccccc2)CC1	-15.1%	
CC(C)c1ccc(Cc2nnc(NCCCO)[nH]c2=O)cc1	0.449%	
Cc1ccccc1NC(=O)CCNS(=O)(=O)c1ccc2[nH]c(=O)oc2c1	12%	
O=C1c2ccccc2C(=O)C1c1ccccc1F	19%	
COCCNC(=O)c1ccc2c(c1)N=C(C)c1cc(C)ccc1S2		0.517 µM (active)
COc1ccc([C@H]2N[C@]3(CCCN(CC4CCCCC4)C3=O)[C@H]3C(=O)N(C)C(=O)[C@@H]23)cc1	-14.1%	
CCOc1ccc(C2C(C#N)=C(N)N(N(C)C)C3=C2C(=O)CCC3)cc1 (configuration not stated)	-4.52%	
O=C(Nc1ccc([N+](=O)[O-])cc1)C1(c2ccccc2)CCOCC1	-26.7%	
O=C(Nc1c(-c2ccc(F)cc2)nc2ccccn12)c1cccc(F)c1		20.6 µM (active)
COc1ccccc1C(=O)NNC(=O)c1ccc(NC(=O)c2ccccc2)cc1	-24.4%	
COc1ccc(CNC(=O)CCC(=O)Nc2nnc(C(C)C)s2)cc1	2.44%	
CC1=CC(=NNS(=O)(=O)c2ccc([N+](=O)[O-])cc2)CC(C)(C)C1	-24.4%	
CCCn1c(SCC(=O)c2ccc3c(c2)OCCO3)nnc1C(C)C		23.1 µM (active)
O=C(COC(=O)c1cnccn1)Nc1ccc(Cl)cc1C(F)(F)F	-2.73%	
